Assay outcomes deposited in PubChem BioAssay by several laboratories.
GRIN3A LBD mod: binders of NR3A ligand-binding domain, primary screen, biophysical, differential scanning fluorimetry, uHTS; Glutamate receptor ionotropic, NMDA 3A (GRIN3A) ligand-binding domain; Tm shift relative to glycine control, % at 25 µM; 2.5% of 340,000 active; NR3A LBD differential scanning fluorimetry, Tm shift; 0% = protein alone, 100% = glycine-bound protein;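 active means melting temperature shift of at least 10% of the positive control shift, at one fixed dose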
Mot1-301 SUMO: yeast Mot1-301 growth rescue at high temperature, primary screen, SUMOylation pathway inhibitor project, S. cerevisiae, ATP luminescence, 38.5C; AID 2716, 2010; S. cerevisiae Mot1-301 growth rescue; percent above DMSO median, 100 means doubled; 1% of 320,000 active; growth rescue, % at 18.8 µM;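 active means every valid replicate shows activation above 250% relative to neutral control wells; inactive means the rest, any valid replicate at or below 250%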
AI-2 QS mod: Vibrio harveyi AI-2 quorum sensing modulators, primary screen, JMH597 strain, luminescence/OD600 ratio; Vibrio harveyi JMH597 AI-2 luminescence/OD600 ratio, 9 h; active compounds read low; strain lacks LuxN and CqsS sensors; 0 = neutral-control median; activity change, % at 7.5 µM; 0.4% of 300,000 active; in the data active means activity change below about -75%, passing the limit was not always enough;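 further: luminescence divided by OD600 gain over 9 h not by final OD600 alone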
NTR1 ag: agonists of human NTR1, primary screen, imaging, U2OS cells, beta-arrestin-GFP, high content | Neurotensin receptor type 1 (Homo sapiens), P30989 | NTR1-U2OS beta-arrestin-GFP spot imaging, agonist mode | activation, % at 20 µM | 0.17% of 330,000 active | AID 493036, 2011;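 active means activation at or above 40% of the spot to cytoplasm intensity ratio, with at least 20 cells analyzed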
AHR activator: AHR activators, primary screen, cell-based, luminescence, luciferase reporter, human. Aryl hydrocarbon receptor (Homo sapiens), P35869. AHR-responsive luciferase reporter cells. activation, % at 5 µM. 2.5% of 320,000 active; in the data active means activation above about 47%
H9c2 protect: cardioprotection against H2O2-induced cell death, primary screen, uHTS, H9c2 cells, ATPLite luminescence; H9c2 cardiomyocytes, H2O2 injury protection, 2 h; 0.63% of 360,000 active; protection from H2O2 cell death, % at 20 µM;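 active means compounds giving at least 50% protection of heart cells from peroxide-induced death in the single-dose screen, raw or plate-pattern-corrected value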
Numbers stand for hits; i = inactive; nt = no result given; ! = a repeat was not active. This is a sample that favours compounds with a hit; in the whole collection about 6.2% have one here.

SMILES | GRIN3A LBD mod | Mot1-301 SUMO | AI-2 QS mod | NTR1 ag | AHR activator | H9c2 protect
CC(NC(=O)COC(=O)c1cccc(S(=O)(=O)N2CCCC2)c1)c1ccccc1 (stereo not given) | i | i | nt | i | i | i
O=C1/C(=C/c2c[nH]c3ccccc23)CCC/C1=C\c1c[nH]c2ccccc12 | i | i | i | i | 65 | i
C/C(=N\Nc1nc(-c2ccccc2O)nc2ccccc12)c1ccccc1 | 13 | i | i | i | 53 | i
O=C(NCc1cccs1)c1cc2c(s1)CS(=O)(=O)C2 | 15 | i | i | i | i | i
O=C(Nc1ccc(OCc2ccccc2)cc1)Nc1nnc([C@@H]2C[C@H](O)[C@@H](CO)O2)s1 | nt | nt | nt | nt | nt | i
C[C@@H]1CN([C@@H](C)CO)C(=O)c2cccc(NC(=O)c3nc4ccccc4s3)c2O[C@@H]1CN(C)CC1CC1 | i | i | nt | i | i | i
O=C(CSc1nnc(C2CC2)n1Cc1ccccc1)N1CCNC1=O | i | i | nt | i | i | i
NC1(C(=O)O)CSSC1 | i | nt | nt | nt | nt | i
COc1cc(NC(=O)C/C(C)=N/NC(=O)c2cccs2)c(OC)cc1Cl | i | i | i | i | 64 | i
CCOc1ccc(OCc2ccc(C(=O)NN=Cc3ccc[nH]3)cc2)cc1 | 19 | i | nt | i | i | i
CC1(C)CC(NC(=S)Nc2ccc(S(N)(=O)=O)cc2)CC(C)(C)N1 | i | i | i | i | i | i
O=C(N/N=C/c1sc2ccccc2c1O)c1ccccc1 | i | i | -81 | i | 73 | i
Cc1ccc(C(C)C)c(OCc2ccc(C(=O)N/N=C/c3cccc(O)c3O)cc2)c1 | 23.9 | i | i | nt | i | i
O=C(c1ccc(COc2ccccc2Cl)o1)N1CCN(Cc2ccc3c(c2)OCO3)CC1 | 15! | i | i | i | i | i
COc1cc2c(cc1NC(=O)CSc1nccn1C)oc1ccccc12 | i | i | i | i | 78 | i
CC(C)C(=O)Nc1ccc(NC(=O)c2cc3ccccc3o2)cc1 | i | i | i | i | i | i
Cc1ccc(C(=O)NCCNC(=O)c2ccc(C)nc2)cc1 | i | i | i | i | i | i
O=c1c2ccccc2c2ccccc2c(=O)n1Nc1ccccc1 | nt | nt | nt | nt | nt | i
Cc1ccc(CNC(=O)CSc2ccc(-c3cccs3)nn2)cc1 | i | i | i | i | i | i
O=C(CCNC(=O)N1CC(=O)Nc2ccccc21)NCc1ccc(Cl)cc1 | nt | nt | nt | nt | nt | i
COc1ccc(C(=O)CNc2ccccc2C#N)cc1 | i | i | i | i | i | i
COc1cc(C(=O)Oc2ccccc2/C=N/NC(=O)c2ccc(Cl)cc2Cl)cc(OC)c1OC | i | i | i | i | 59 | i
CC(C)(C)OC(=O)[C@H](Cc1ccccc1)NC(=O)c1[nH]cnc1C(=O)Nc1cccc(Cl)c1 | i | i | i | i | i | i
Cc1ccc(N2CC(C(=O)Nc3cccc(S(=O)(=O)N4CCOCC4)c3)CC2=O)cc1 (stereo not given) | nt | nt | nt | nt | nt | i
O=C(N/N=C/c1ccccn1)c1c[nH]c2ccccc12 | i | i | i | i | 56.9 | i
SMILES | GRIN3A LBD mod | Mot1-301 SUMO | AI-2 QS mod | NTR1 ag | AHR activator | H9c2 protect
CCN(CC(O)Cn1c2ccccc2c2ccccc21)S(=O)(=O)c1ccc(C)cc1 (stereo not given) | i | i | i | i | i | i
COc1ccc(C2CC(c3ccc(C(F)(F)F)cc3)=NN2c2ccc(S(N)(=O)=O)cc2)cc1 (stereo not given) | 107 | nt | nt | i | nt | i
COc1ccc(/C=N\NC(=O)c2ccc([N+](=O)[O-])cc2)cc1COc1c(F)c(F)cc(F)c1F | i | i | i | i | nt | i
C/C(=N\NC(=O)c1cc(-c2cccc([N+](=O)[O-])c2)n[nH]1)c1ccc(F)cc1 | 62.6 | i | i | i | i | i
CS(=O)(=O)c1ccc2sc(NC(=O)c3cc4ccccc4o3)nc2c1 | 11 | i | i | i | i | i
Cc1cc(OCC(=O)OCC(=O)NCc2ccco2)ccc1Cl | i | i | i | i | i | i
COc1ccccc1OCc1nc(C#N)c(N2CCCC2)o1 | i | i | i | i | 64.5 | i
C=CCn1c(CNS(=O)(=O)c2ccc(Br)cc2)n[nH]c1=S | i | i | i | i | i | i
CCOC(=O)c1csc(NC(=O)c2ccc(N3C(=O)CCC3=O)cc2)n1 | i | i | i | i | i | i
Cc1ccc(OC(C)C(=O)Nc2ccc(S(=O)(=O)Nc3cc(C)on3)cc2)cc1 (stereo not given) | 16 | nt | i | i | i | i
Cc1ccc(Nc2c([N+](=O)[O-])c(=O)oc3ccccc23)cc1 | i | i | i | i | i | i
Cc1n[nH]c2c([N+](=O)[O-])c(=O)[nH]c(=O)n12 | i | nt | nt | nt | nt | i
CCCc1ccc(OCc2ccc(C(=O)Nc3cccc(C)n3)o2)c(OC)c1 | i | i | i | i | 59.8 | i
C[C@@H]1CN([C@@H](C)CO)C(=O)CCCn2nncc2CO[C@H]1CN(C)Cc1cccc2c1OCCCO2 | nt | nt | nt | nt | nt | i
ClC(Cl)c1nnc(-c2ccccc2)c(-c2c[nH]c3ccccc23)n1 | i | i | -77 | i | i | i
COc1ccc(-n2nnnc2CNC(=O)c2c(-c3ccccc3Cl)noc2C)cc1 | nt | nt | nt | nt | nt | i
Cc1ccnc(NC(=O)c2ccc([N+](=O)[O-])o2)c1 | i | i | -252.3 | i | i | i
COc1ccc(CN2CSC(=S)N(Cc3ccc(OC)cc3)C2)cc1 | i | 328 | i | i | i | i
COc1ccc(/C=N/NC(=O)c2ccc(NC(=O)c3cccc([N+](=O)[O-])c3)cc2)c(OC)c1 | 18 | i | i | i | i | i
COc1ccc(S(=O)(=O)N(C)C[C@@H]2Oc3c(NS(C)(=O)=O)cccc3C(=O)N([C@@H](C)CO)C[C@H]2C)cc1 | i | i | nt | i | i | i
Cc1ccc(NC(=O)C2CCCC2)cc1Cl | i | i | i | i | i | i
S=c1[nH]nc(C2CCCCC2)n1/N=C/C=C/c1ccccc1 | i | i | -92.4 | i | i | i
Cc1cccn2cc(-c3ccc(S(=O)(=O)N4CCCCC4)cc3)nc12 | i | i | i | i | i | i
CCC(=O)Nc1cccc(-c2cn3cccc(C)c3n2)c1 | 15.2 | i | i | i | i | i
CCCCNC(=O)CSc1nc(Cc2ccccc2)nc2ccccc12 | i | i | i | i | i | i
Cc1nc(N2CCN(c3ccccn3)CC2)c2c(C)c(C(=O)Nc3ccccc3F)sc2n1 | i | i | i | i | i | 50
O=C(NCc1ccc2c(c1)OCO2)C1CCCN1C(=O)Nc1ccc(Cl)cc1 (stereo not given) | i | i | i | i | i | i
